# Measurements as given in PubChem BioAssay (NCI).
# About 83,000 compounds went through this panel and 20% of them were active in at least one assay; those are over-represented in the sample as a whole.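 The test compound was applied at a single concentration to cells in 96-well plates for 48 hours, and percent growth was recorded.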 A number with no mark means an inactive call. Active and inactive are the calls of the source. How the source made its calls: active means growth percent below 10; inactive means the rest.
# Assays:
# Experiment in all cases: NCI-60 one-dose screen, 48 h (100 = growth as untreated, 0 = no growth, -100 = all killed)
# SR leukemia = settings: 10 µM
# RPMI-8226 leukemia = settings: 10 µM
# OVCAR-8 ovarian = settings: 10 µM
# OVCAR-5 ovarian = settings: 10 µM
# OVCAR-4 ovarian = settings: 10 µM
# SK-OV-3 ovarian = settings: 10 µM
# IGROV1 ovarian = settings: 10 µM
# OVCAR-3 ovarian = settings: 10 µM
# HS 578T breast = settings: 10 µM
# NCI/ADR-RES ovarian = settings: 10 µM
# T-47D breast = settings: 10 µM
# BT-549 breast = settings: 10 µM
# MDA-MB-435 melanoma = settings: 10 µM
# SW-620 colon = settings: 10 µM
# MCF7 breast = settings: 10 µM unless noted
# HCT-116 colon = settings: 10 µM
# HCC-2998 colon = settings: 10 µM
# KM12 colon = settings: 10 µM
SMILES,growth (SR leukemia),growth (RPMI-8226 leukemia),growth (OVCAR-8 ovarian),growth (OVCAR-5 ovarian) [%],growth (OVCAR-4 ovarian),growth (SK-OV-3 ovarian),growth (IGROV1 ovarian),growth (OVCAR-3 ovarian),growth (HS 578T breast) [%],growth (NCI/ADR-RES ovarian),growth (T-47D breast),growth (BT-549 breast),growth (MDA-MB-435 melanoma),growth (SW-620 colon),growth (MCF7 breast),growth (HCT-116 colon),growth (HCC-2998 colon),growth (KM12 colon)
CCOC(=O)c1cc2cccc(OC)c2oc1=O,104%,95.4%,116%,114,109%,117%,108%,138%,121,111%,106%,88.6%,110%,111%,105%,101%,108%,113%
O=[N+]([O-])c1ccc(O)c(S(=O)(=O)O)c1,98%,105%,94.4%,93.2,108%,110%,130%,109%,103,109%,96.5%,128%,109%,104%,102%,101%,112%,111%
CCOC(=O)c1ccc(Nc2sc(C(=O)c3cccc([N+](=O)[O-])c3)c(N)c2C#N)cc1,-28.3% (active),-3.9% (active),35.7%,38.1,33.1%,27.6%,-6.69% (active),-44.8% (active),15.5,26.8%,48%,52.9%,-2.02% (active),5.69% (active),7.42% (active),0.851% (active),45.8%,17.5%
CCS(=O)(=O)c1cc(=O)[nH]c(=O)[nH]1,57.6%,124%,114%,106,102%,116%,136%,112%,113,103%,114%,115%,86.7%,112%,106%,104%,116%,107%
COC(=O)Nc1nc2ccc(C(=O)c3cccs3)cc2[nH]1,-4.93% (active),28.7%,13.1%,42.4,36.3%,13.3%,39.1%,-7.19% (active),20.9,-20.4% (active),91.1%,26.3%,-47.6% (active),24.8%,14.6%,11.7%,12.1%,7.54% (active)
Cc1nc2c(ccc3ccccc32)s1,91.3%,100%,94.1%,102,108%,107%,109%,121%,106,108%,102%,109%,115%,107%,99.2%,103%,75.1%,117%
O=C(Nc1cccc(NC(=O)Nc2cc(C(F)(F)F)ccc2Cl)c1)Nc1cc(C(F)(F)F)ccc1Cl,-15.6% (active),-14.5% (active),14.3%,27.7,7.2% (active),36.2%,26.9%,-5.64% (active),18.9,26.2%,8.32% (active),17.8%,12.8%,13.5%,6.53% (active),13.2%,37.6%,12.1%
N/N=C(/Cc1ccccc1)NNC(N)=S,99.2%,100%,108%,111,101%,106%,95.2%,111%,106,107%,91.6%,75.7%,92.3%,111%,89.2%,86.3%,117%,101%
CC(=O)OCC1CCCO1 (stereo not drawn),102%,119%,110%,110,102%,92%,113%,114%,94.2,105%,93.1%,107%,100%,87.3%,94.2%,105%,84.8%,102%
CC(=O)c1ccc2c(ccc3ccccc32)c1,97.2%,101%,94.7%,104,100%,112%,101%,115%,107,108%,98.9%,98.1%,96.3%,99.7%,96.3%,90.3%,109%,106%
CNC(=O)c1ccccc1CC1(O)c2ccccc2Oc2ccccc21,8.48% (active),70.5%,74.4%,80.4,83.6%,73.7%,43%,24.7%,63.5,29%,49.4%,65%,-51.3% (active),29.2%,25.6%,32.4%,80.9%,34.5%
N#Cc1ccc(NC(=O)Nc2cccc(C#N)c2)cc1,72.2%,30.9%,83.6%,116,91.2%,115%,78%,105%,99.1,90.1%,66.9%,108%,78.8%,95.8%,82.8%,82.5%,95.1%,102%
COCCOC(=O)c1ccc(C(C)C)cc1,95.7%,108%,103%,104,104%,82.1%,104%,99.5%,117,96%,85%,98.5%,102%,104%,95.6%,100%,103%,101%
CNc1nc(NC)c2cn[nH]c2n1,96.7%,99.2%,111%,106,108%,97.2%,109%,114%,101,108%,101%,103%,111%,106%,97.3%,99.4%,100%,105%
S=C1CCCCCN1,102%,98.3%,104%,103,111%,119%,110%,115%,105,104%,100%,103%,104%,107%,99.4%,102%,112%,105%
Oc1ccccc1-c1nnco1,90.4%,86.8%,98.9%,107,83.1%,91.1%,86.3%,101%,45.1,93.1%,82%,77.5%,91.5%,98.3%,102%,106%,104%,100%
CN(C)/N=C/c1ccccc1O,97.9%,113%,91.3%,89.9,100%,105%,102%,110%,99.7,115%,98.6%,97.5%,107%,100%,106%,94.6%,117%,107%
COC(=O)c1ccc(NC(=O)CCl)cc1,38.7%,70.4%,85.5%,96.4,95.4%,96.7%,50.6%,82.4%,74.9,97.1%,69.7%,67.9%,73.8%,76.6%,58.3%,70%,113%,83.6%

SMILES,growth (SR leukemia),growth (RPMI-8226 leukemia),growth (OVCAR-8 ovarian),growth (OVCAR-5 ovarian) [%],growth (OVCAR-4 ovarian),growth (SK-OV-3 ovarian),growth (IGROV1 ovarian),growth (OVCAR-3 ovarian),growth (HS 578T breast) [%],growth (NCI/ADR-RES ovarian),growth (T-47D breast),growth (BT-549 breast),growth (MDA-MB-435 melanoma),growth (SW-620 colon),growth (MCF7 breast),growth (HCT-116 colon),growth (HCC-2998 colon),growth (KM12 colon)
CCOC(=O)c1ccc(NC(=S)P(=O)(c2ccccc2)c2ccccc2)cc1,69.3%,64.4%,107%,105,99.6%,107%,110%,92.2%,96.4,101%,109%,101%,91.1%,102%,100%,91.7%,108%,96.2%
CC(=O)/C(Cc1ccccc1)=N/O,81.8%,97.5%,96.1%,97.7,92%,89.3%,112%,106%,100,99.9%,89.8%,90.8%,103%,98.4%,94.5%,87.4%,111%,105%
O=[N+]([O-])c1ccc(/C=C/C=C/c2ccccc2)c(Cl)c1,95.2%,87.6%,98.8%,102,82.5%,98.8%,88%,105%,87.7,108%,74.3%,102%,99.5%,98.1%,74.2%,76.6%,97.3%,94.5%
COc1ccccc1N=Nc1c(O)ccc2cc(S(=O)(=O)O)ccc12,91.7%,99.6%,93.2%,103,105%,88.8%,110%,101%,100,99.8%,91.4%,99.4%,108%,103%,93.2%,103%,96.3%,104%
CC12CC3CC1C(C(=O)O2)C3C(=O)O (stereo not drawn),93.1%,108%,104%,97.8,111%,95.6%,114%,101%,108,97.5%,108%,122%,109%,102%,108%,118%,95.8%,101%
c1ccc2c(N3CCCCC3)ncnc2c1,105%,66.9%,94.4%,99.9,96.8%,94%,96%,97.3%,116,91%,130%,90.8%,109%,98%,96.6%,88.4%,81.1%,103%
O=[N+]([O-])c1cccc(C(F)(F)F)c1,127%,107%,106%,97,103%,106%,105%,117%,103,106%,105%,103%,107%,92.6%,85.4%,99.1%,103%,119%
N=c1c(C(=O)OCc2ccccc2)ncc(CCl)n1O,82.6%,76.8%,101%,103,91.3%,107%,95%,99.1%,114,105%,93.9%,80.6%,96.1%,86.9%,91.9%,78.3%,104%,102%
CC(=O)c1c[nH]c2ccccc12,91.4%,110%,98.6%,111,99.8%,108%,101%,120%,104,107%,97.6%,104%,97.5%,105%,100%,97.8%,108%,120%
COc1cc(C2c3cc4c(cc3C3OC(=O)C2C3CO)OCO4)cc(OC)c1OC (stereo not drawn),4.01% (active),18.3%,3.3% (active),27.1,28.3%,-7.31% (active),13.7%,-21.9% (active),33.8,-2.7% (active),70.6%,-24.4% (active),-45% (active),23.1%,17%,7.29% (active),19%,1.84% (active)
Nc1ccc(N)c([N+](=O)[O-])c1,115%,98.8%,111%,104,112%,113%,113%,106%,105,107%,91.3%,96.9%,109%,97.7%,101%,99.6%,106%,104%
O=c1cc(-c2ccccc2)[nH]c(=S)[nH]1,91.9%,89.6%,111%,98.4,110%,113%,104%,106%,103,101%,107%,97.5%,104%,104%,95.3%,101%,104%,96.7%
CC(C)CCCC(=O)O,89.4%,105%,114%,100,96.8%,108%,104%,114%,103,109%,104%,108%,105%,100%,96%,107%,103%,102%
CC(=O)NC(N)=S,90.4%,103%,104%,116,111%,118%,121%,119%,115,110%,124%,117%,117%,101%,86.5%,111%,100%,107%
Cc1cc(=O)n(-c2ccc(F)cc2)[nH]1,97.1%,94.2%,95.2%,94.9,99.2%,95.3%,102%,103%,102,109%,69.5%,105%,105%,103%,86.7%,104%,106%,106%
C#CCSc1nnnn1-c1ccc(Br)c(C)c1,74.4%,62.1%,82.5%,90,80.8%,105%,-28.7% (active),106%,78.2,84.6%,87.6%,103%,95.8%,99.9%,82.4%,88%,121%,102%
CCN(CC)CCCC(C)Nc1ccnc(/C=C/c2ccc(Cl)cc2)c1 (stereo not drawn),-19% (active),-26.3% (active),14.8%,47.1,15.4%,72.8%,41.2%,26.5%,47.1,56.1%,-4.4% (active),29.1%,-53.4% (active),-53.2% (active),-26.6% (active),-10.5% (active),-23.6% (active),25.3%
CN(C)c1ccc(C(c2ccc(O)cc2)c2ccc(N(C)C)cc2)cc1,67.5%,80.1%,94.1%,98.6,94.9%,104%,106%,92.5%,91.8,93.9%,59.8%,103%,41.8%,96.5%,78.6%,93.9%,117%,89.5%
